The campaign covered roughly 5,500 compounds. About 2,000 (36%) were called active. Roughly 18% stayed inconclusive and do not appear here. Rule as the data show it: active = normalized growth mostly below about 0.91 (no sharp cut-off); inconclusive = no clear call, values can overlap the other calls; inactive = mostly above about 0.92. Some of the results follow.
Assay: chemical genetic growth profiling, strain panel (AID 1159580);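 also: tested at 20 µM; growth read once vehicle control cultures reached saturation at 30 °C; 1 = growth at the plate median or of vehicle wells; lower values mean less growth of the strain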
Details: growth OD

Measured: normalized growth

Nc1ccc(C(=O)NCC(=O)O)cc1
inactive: S. cerevisiae deletion strains, locus YKL009W, strain mrt4, stronger effect = lower value 1.02 | S. cerevisiae deletion strains, locus YKL068W, stronger effect = lower value 1 | S. cerevisiae deletion strains, locus YKL085W, strain MDH1 (second series), stronger effect = lower value 1.01 | S. cerevisiae deletion strains, locus YKL085W, strain MDH1, stronger effect = lower value 1.01 | S. cerevisiae deletion strains, locus YKL160W, strain elf1, stronger effect = lower value 1.04 | S. cerevisiae deletion strains, locus YKL190W, strain CNB1, stronger effect = lower value 1 | S. cerevisiae deletion strains, locus YKR001C, strain vps1, stronger effect = lower value 1.02 | S. cerevisiae deletion strains, locus YKR026C, strain gcn3, stronger effect = lower value 1.01 | S. cerevisiae deletion strains, locus YKR091W, strain srl3, stronger effect = lower value 0.999 | S. cerevisiae deletion strains, locus YLL001W, strain dnm1, stronger effect = lower value 1 | S. cerevisiae deletion strains, locus YLL026W, stronger effect = lower value 0.997 | S. cerevisiae deletion strains, locus YLL041C, strain sdh2, stronger effect = lower value 1.01 | S. cerevisiae deletion strains, locus YLR027C, strain aat2, stronger effect = lower value 1.03 | S. cerevisiae deletion strains, locus YLR039C, strain RIC1, stronger effect = lower value 1.01 | S. cerevisiae deletion strains, locus YLR058C, strain SHM2, stronger effect = lower value 0.998 | S. cerevisiae deletion strains, locus YLR102C, strain apc9, stronger effect = lower value 1.02 | S. cerevisiae deletion strains, locus YLR113W, strain HOG1, stronger effect = lower value 0.937 | S. cerevisiae deletion strains, locus YLR221C, strain rsa3, stronger effect = lower value 1 | S. cerevisiae deletion strains, locus YLR258W, strain gsy2, stronger effect = lower value 1.03 | S. cerevisiae deletion strains, locus YLR262C, strain YPT6 (second series), stronger effect = lower value 1.02 | S. cerevisiae deletion strains, locus YLR262C, strain YPT6, stronger effect = lower value 1.04 | S. cerevisiae deletion strains, locus YLR268W, strain sec22, stronger effect = lower value 1.02 | S. cerevisiae deletion strains, locus YLR320W, strain mms22, stronger effect = lower value 1.01 | S. cerevisiae deletion strains, locus YLR330W, strain CHS5, stronger effect = lower value 1.01 | S. cerevisiae deletion strains, locus YLR342W, strain FKS1 (second series), stronger effect = lower value 0.987 | S. cerevisiae deletion strains, locus YLR342W, strain FKS1, stronger effect = lower value 1.02 | S. cerevisiae deletion strains, locus YLR357W, strain rsc2, stronger effect = lower value 1.07 | S. cerevisiae deletion strains, locus YLR370C, strain arc18, stronger effect = lower value 1.01 | S. cerevisiae deletion strains, locus YLR371W, strain rom2, stronger effect = lower value 1 | S. cerevisiae deletion strains, locus YLR384C, strain iki3, stronger effect = lower value 1.02 | S. cerevisiae deletion strains, locus YLR418C, strain cdc73, stronger effect = lower value 1.04 | S. cerevisiae deletion strains, locus YML016C, strain PPZ1, stronger effect = lower value 1 | S. cerevisiae deletion strains, locus YML032C, strain rad52, stronger effect = lower value 1.01 | S. cerevisiae deletion strains, locus YML120C, strain ndi1, stronger effect = lower value 1 | S. cerevisiae deletion strains, locus YML124C, strain tub3, stronger effect = lower value 1.01 | S. cerevisiae deletion strains, locus YMR058W, strain fet3, stronger effect = lower value 1.01 | S. cerevisiae deletion strains, locus YMR078C, strain ctf18, stronger effect = lower value 1.02 | S. cerevisiae deletion strains, locus YMR125W, strain sto1, stronger effect = lower value 1.02 | S. cerevisiae deletion strains, locus YMR129W, stronger effect = lower value 1.02 | S. cerevisiae deletion strains, locus YMR205C, strain PFK2, stronger effect = lower value 1.03 | S. cerevisiae deletion strains, locus YMR223W, strain ubp8, stronger effect = lower value 1.01 | S. cerevisiae deletion strains, locus YMR231W, strain pep5, stronger effect = lower value 1.02 | S. cerevisiae deletion strains, locus YMR263W, strain SAP30, stronger effect = lower value 1 | S. cerevisiae deletion strains, locus YMR307W, strain GAS1, stronger effect = lower value 1.03 | S. cerevisiae deletion strains, locus YNL067W, strain RPL9B, stronger effect = lower value 0.99 | S. cerevisiae deletion strains, locus YNL071W, strain lat1, stronger effect = lower value 1.03 | S. cerevisiae deletion strains, locus YNL153C, strain GIM3, stronger effect = lower value 0.973 | S. cerevisiae deletion strains, locus YNL183C, strain NPR1, stronger effect = lower value 0.908 | S. cerevisiae deletion strains, locus YNL209W, strain ssb2, stronger effect = lower value 1.01 | S. cerevisiae deletion strains, locus YNL233W, strain BNI4, stronger effect = lower value 0.986 | S. cerevisiae deletion strains, locus YNL248C, strain rpa49, stronger effect = lower value 1.02 | S. cerevisiae deletion strains, locus YNL250W, strain rad50, stronger effect = lower value 1.01 | S. cerevisiae deletion strains, locus YNL271C, strain bni1, stronger effect = lower value 1.02 | S. cerevisiae deletion strains, locus YNL298W, strain CLA4, stronger effect = lower value 1.03 | S. cerevisiae deletion strains, locus YNL307C, strain MCK1, stronger effect = lower value 1.02 | S. cerevisiae deletion strains, locus YNL322C, strain KRE1 (second series), stronger effect = lower value 1.01 | S. cerevisiae deletion strains, locus YNL322C, strain KRE1, stronger effect = lower value 0.997 | S. cerevisiae deletion strains, locus YNR049C, strain mso1, stronger effect = lower value 1.01 | S. cerevisiae deletion strains, locus YNR052C, strain pop2, stronger effect = lower value 1.02 | S. cerevisiae deletion strains, locus YOL006C, strain TOP1, stronger effect = lower value 0.96 | S. cerevisiae deletion strains, locus YOL012C, strain htz1 1.06 | S. cerevisiae deletion strains, locus YOL147C, strain pex11, stronger effect = lower value 1.01 | S. cerevisiae deletion strains, locus YOR001W, strain rrp6, stronger effect = lower value 0.986 | S. cerevisiae deletion strains, locus YOR061W, strain CKA2, stronger effect = lower value 1.01 | S. cerevisiae deletion strains, locus YOR069W, strain VPS5, stronger effect = lower value 1 | S. cerevisiae deletion strains, locus YOR070C, strain gyp1, stronger effect = lower value 1.01 | S. cerevisiae deletion strains, locus YOR080W, strain dia2, stronger effect = lower value 1.01 | S. cerevisiae deletion strains, locus YOR083W, strain WHI5, stronger effect = lower value 0.99 | S. cerevisiae deletion strains, locus YOR106W, strain vam3, stronger effect = lower value 1.04 | S. cerevisiae deletion strains, locus YOR136W, strain idh2, stronger effect = lower value 1.02 | S. cerevisiae deletion strains, locus YOR144C, strain elg1, stronger effect = lower value 1.01 | S. cerevisiae deletion strains, locus YOR184W, strain ser1, stronger effect = lower value 1.02 | S. cerevisiae deletion strains, locus YOR231W, strain MKK1, stronger effect = lower value 0.97 | S. cerevisiae deletion strains, locus YOR265W, strain rbl2, stronger effect = lower value 1 | S. cerevisiae deletion strains, locus YOR270C, strain vph1, stronger effect = lower value 1.02 | S. cerevisiae deletion strains, locus YOR290C, strain snf2, stronger effect = lower value 1.04 | S. cerevisiae deletion strains, locus YOR316C, strain cot1, stronger effect = lower value 1.02 | S. cerevisiae deletion strains, locus YPL051W, strain arl3, stronger effect = lower value 1.02 | S. cerevisiae deletion strains, locus YPL078C, strain atp4, stronger effect = lower value 1.02 | S. cerevisiae deletion strains, locus YPL106C, strain sse1, stronger effect = lower value 1.04 | S. cerevisiae deletion strains, locus YPL240C, strain hsp82, stronger effect = lower value 1.01 | S. cerevisiae deletion strains, locus YPL241C, strain CIN2, stronger effect = lower value 1 | S. cerevisiae deletion strains, locus YPL256C, strain CLN2, stronger effect = lower value 0.936 | S. cerevisiae deletion strains, locus YPR119W, strain clb2, stronger effect = lower value 1.01 | S. cerevisiae deletion strains, locus YPR141C, strain kar3, stronger effect = lower value 1.01 | S. cerevisiae deletion strains, locus YPR163C, strain tif3, stronger effect = lower value 1.01 | S. cerevisiae deletion strains, locus YPR167C, strain met16, stronger effect = lower value 1.02 | S. cerevisiae deletion strains, strain wtn01, stronger effect = lower value 1.03 | S. cerevisiae strains, strain wild type, stronger effect = lower value 0.995

Source: PubChem BioAssay AID1159580 (chemical genetic matrix, 2015)
